Screening data (PubChem BioAssay)
DYRK1A inh = rat Dyrk1A kinase inhibitors, primary screen, biochemical, single point, plate reader; ADP-Glo luminescence, NFATc1 peptide; inhibition, % at 12.5 µM; 310,000 compounds, 0.43% hits;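 note: plate controls were vehicle with enzyme for no effect and no enzyme for full effect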
GSIS activator = GLuc luminescence reporter in INS-1E cells, primary screen for activators of glucose-dependent secretion of insulin. INS-1E GLuc reporter insulin secretion, 2-3 h. activation, % at 16.6 µM. 370,000 compounds, 0.61% hits. AID 743287, 2014;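 active = lowest replicate activation of at least 40%, so every replicate reaches that level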;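 note: 0% = median of neutral control wells and 100% = median of IBMX positive control wells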
MITF TRPM1 HTS = activators of MITF-driven TRPM1 promoter reporter, primary screen, cell-based, SK-MEL-5, luciferase, single point | SK-MEL-5 TRPM1-promoter luciferase, 24 h; % of positive control, neutral wells = 0 | activation, % at 12.5 µM | 300,000 compounds, 0.75% hits | AID 588334, 2011;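 active = mean activation of at least 80% with every replicate also reaching 80%; inconclusive = mean reaches 80% but some replicate falls short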;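 note: 0% = neutral control wells and 100% = parthenolide positive control wells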
Wnt act = Wnt/beta-catenin pathway activators, primary screen, cell-based, plate reader, single point; Wnt/beta-catenin reporter cell assay, activator; activation, % at 9.35 µM; 300,000 compounds, 1.2% hits; in the data active = activation above about 30%, passing the limit was not always enough; inconclusive = no clear call, values can overlap the other calls;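 note: 0% = neutral control wells and 100% = positive control wells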
NSD2 inh = NSD2 histone methyltransferase inhibitors, primary screen, biochemical, AlphaScreen, single concentration, set 2; NSD2 peptide methylation, 120 min; AID 743445, 2014; 310,000 compounds, 0.54% hits; inhibition, % at 12.5 µM; Histone-lysine N-methyltransferase NSD2 (Homo sapiens), O96028
miR122 inh = miR-122 Renilla sensor signal increase in Huh7, primary screen, miR-122 inhibitor project, cell-based, single point, plate reader | AID 602342, 2012 | activation (reporter increase), % at 12.5 µM | 340,000 compounds, 0.3% hits | Huh7 miR-122 Renilla luciferase sensor, 48 h; neutral wells = 0, positive control = 100;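 active = mean replicate activation score at least 90 and every replicate individually at or above 90; inconclusive = only one of the two criteria met; inactive = neither criterion met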;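 note: higher luciferase means less miR-122 activity so hits act as miR-122 inhibitors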
* hit, by the source's call; ? = inconclusive; . = no result given; [ ] = dose if it differs, or a comment. Most compounds without a hit are left out; they make up all but 2.4% or so of the library. Cut-off read from the data, not from the text of the source, unless noted: active = inhibition above about 50%; inactive = the rest.

SMILES | DYRK1A inh | GSIS activator | MITF TRPM1 HTS | Wnt act | NSD2 inh | miR122 inh
Cc1ccc(C)c(OCc2cc(C(=O)N3CC[C@@H]4CCCC[C@H]4C3)no2)c1 | -3 | -8 | 22 | 17 | -1 | -10
CCOC(=O)C1CCN(Cc2cn[nH]c2-c2ccccc2)CC1 | -3 | . | 5 | . | 126* | -10
O=C(c1ccc(C(F)(F)F)cc1)n1ccc(-c2cccs2)n1 | -5 | 9 | -2 | 42* | . | .
COc1ccccc1C(=O)Nc1nnc(SCC(=O)NCC2CCCO2)s1 (stereo not drawn) | 0 | 8 | ? | 34* | -1 | .
C[C@@H]1CN([C@H](C)CO)C(=O)Cc2cc(NC(=O)Cn3cnnn3)ccc2O[C@@H]1CN(C)Cc1ccc(Oc2ccccc2)cc1 | . | 3 | . | . | . | -9[16.7 µM]
CC(C)(C)n1ncc2c(=O)n(CC(=O)c3ccccc3)cnc21 | -23 | . | 96* | . | -3 | 4
O=C1NCCN/C1=C\C(=O)c1ccccc1 | 13 | 8 | 13 | 0 | 2 | -1
Oc1ccc2ccccc2c1C=Nc1ccc(Cl)cn1 | 6 | 2 | -3 | 46* | 1 | .
COc1ccc(C(=O)Nc2ccccn2)cc1S(=O)(=O)N1CCOCC1 | 3 | 14 | -4 | 2 | -11 | .
O=c1c2ccccc2oc2cc(-c3ccc4[nH]ccc4c3)ccc12 | -6 | . | 54 | 10 | . | 19
Cc1ccc(/C=C/c2nnc(-c3ccccc3)o2)cc1 | 6 | . | 57 | . | 6 | -5
CCCC[n+]1ccn(C2=C([O-])c3ccccc3C(=O)/C2=N\S(=O)(=O)c2ccccc2)c1 | 6 | . | -96 | -1 | 31 | 12
COc1cccc(CNC(=O)CCC2CCCN(C(=O)c3ccoc3)C2)c1 (stereo not drawn) | -25 | -2 | -8 | 1 | 1 | 0
CCCNC(=O)[C@H]1[C@H](CO)[C@H]2Cn3c(cccc3=O)[C@H]2N1C(=O)C1CC1 | . | 9 | . | . | . | .
CC(=O)N(C)C[C@@H]1Oc2cc(C#Cc3ccccn3)ccc2S(=O)(=O)N([C@H](C)CO)C[C@@H]1C | . | 21 | . | . | . | -6[16.7 µM]
CCCNC(=O)N1C[C@@H]2[C@H](c3ccccc31)[C@H](CO)N2Cc1cc(F)ccc1F | . | -6 | . | . | . | -4[16.7 µM]
O=C(c1cccs1)c1coc2ccc(O)c(CN3CCOCC3)c12 | 5 | 65* | . | . | 1 | 0
C[C@H](CO)N1C[C@H](C)[C@@H](CN(C)C(=O)Cc2ccccc2)Oc2ncc(-c3ccccc3)cc2C1=O | . | -4 | . | . | . | 10[16.7 µM]
COc1ccc2nc(N3CCN(C(=O)C4COc5ccccc5O4)CC3)sc2c1 (stereo not drawn) | . | 2 | 100* | -3 | 1 | .
CCCn1c(C)cc(C)c(C#N)c1=O | 7 | 43* | 6 | . | -3 | .
CO[C@H]1CN(C)C(=O)c2cc(NC(=O)C3CC3)ccc2OC[C@H](C)N(Cc2cccnc2)C[C@H]1C | . | 6 | . | . | . | 0[16.7 µM]
O=C1/C(=C/c2ccncc2)SC(=S)N1N1CCOCC1 | -3 | 17 | . | 3 | -5 | 3
Cc1ccc(C(=O)c2c3ccccc3[n+]([O-])n2CCO)cc1 | 4 | 48* | -2 | 3 | . | 11
CCc1ccc(-c2cc(C)no2)cc1S(=O)(=O)NCc1ccco1 | . | -20 | 10 | -3 | 3 | 159*
c1ccc(-c2nnsc2Sc2ccccn2)cc1 | 21 | 4 | 48 | 36* | -17 | .
SMILES | DYRK1A inh | GSIS activator | MITF TRPM1 HTS | Wnt act | NSD2 inh | miR122 inh
COCCN(C(=O)CCc1ccc(OC)cc1)c1nnc(-c2ccncc2)s1 | . | 13 | -6 | -1 | -6 | .
Fc1cccc(-c2ncc(-c3ccccc3)o2)c1 | -4 | . | 49 | 42* | 1 | 3
COc1cc(C)ccc1OCC(=O)Nc1ccc2c(c1)OCO2 | . | 17 | 75 | 48* | 1 | -7
C[C@H](CO)N1C[C@H](C)[C@@H](CN(C)C(=O)Nc2ccccc2)Oc2ccc(NS(=O)(=O)c3cccs3)cc2C1=O | . | 6 | . | . | . | .
CNC(=O)COc1coc(CN2CCN(C(=O)c3ccco3)CC2)cc1=O | -1 | 17 | -2 | 35* | -5 | .
Cn1cnc(CCNC(=O)C[C@H]2CC[C@H]3[C@@H](COC[C@@H](O)CN3C(=O)C3CC3)O2)c1 | . | 2 | . | . | . | 4[16.7 µM]
CO[C@H]1CN(C)C(=O)c2ccc(NS(C)(=O)=O)cc2OC[C@H](C)N(C(=O)C2CC2)C[C@@H]1C | . | -3 | . | . | . | .
O=C(Nc1ccccc1)N1CC(=O)N2[C@H](CO)[C@@H](c3ccc(C#CC4CC4)cc3)[C@@H]2C1 | . | -22 | . | . | . | .
CCCNS(=O)(=O)c1ccc(NC(=O)c2cccnc2)cc1 | -6 | 18 | -5 | -6 | 1 | -1
O=C1CSC(c2cccnc2)N1Cc1ccc(Cl)cc1 (stereo not drawn) | -9 | -2 | 10 | 35* | 9 | -1
O=C1CSC(c2ccccn2)N1c1ccc(Br)cc1 (stereo not drawn) | . | 43* | -13 | 3 | -5 | .
CCOc1ccc(C(=O)Nc2cccc(-c3ccc(N4CCOCC4)nn3)c2)cc1OCC | 7 | 2 | 106* | 22 | -4 | -2
COc1ccccc1N1CCN(/N=C/C(Cl)=C/c2ccccc2)CC1 | 3 | -25 | . | 45* | 4 | -3
CCOc1ccccc1-n1nnnc1SCC(=O)N1CCCC1=O | . | 51* | -2 | -3 | 14 | 3
O=C(Nc1ccc2ccccc2c1)c1cccc(F)c1 | 2 | 4 | 123* | 46* | -1 | -3
NNc1nc(-c2ccccc2)c2cc(Br)ccc2n1 | 3 | 49* | -2 | 0 | 1 | -9
COc1ccc(S(=O)(=O)Nc2cccc3c2O[C@H](CN(C)C(=O)Nc2ccccc2)[C@@H](C)CN([C@@H](C)CO)C3=O)cc1 | . | 1 | . | . | . | 30[16.7 µM]
O=C1c2ccccc2C(=O)c2c(NCCCN(CCO)CCO)cccc21 | 34 | 17 | -26 | 5 | 29 | -15
O=C1Nc2ccc([N+](=O)[O-])cc2OC1CCN1CCN(Cc2ccc3c(c2)OCO3)CC1 (stereo not drawn) | 2 | -25 | -2 | 0 | 6 | 153*
Cc1ccc(NCc2cccc(B(O)O)c2)cc1 | 44 | 43* | 1 | 8 | . | 8
COC(=O)C[C@H]1C=C[C@@H](NC(=O)C2CC2)[C@@H](CO)O1 | . | 6 | . | 45* | . | .
Cc1cccc(NC(=O)c2ccc3c(=O)n4c(nc3c2)CCCCC4)n1 | 1 | 17 | 3 | 35* | 1 | -7
CCOCCCNC(=O)C(c1ccc(Cl)cc1)N1CCC2(CC1)OCCO2 (stereo not drawn) | -8 | . | 4 | 60* | -3 | -5
CCOC(=O)C1=C2c3cc(OC)c(OC)cc3CC(C)(C)N2C(=O)C1=O | -3 | 45* | 0 | -1 | -1 | -2
COc1ccc(C2=Nn3c(nnc3-c3ccccc3F)SC2)cc1OC1CCOC1 (stereo not drawn) | -1 | 45* | -24 | 1 | . | 44
CN(CCNC(=O)c1cc2c(=O)n(C)c3ccccc3c2n1C)Cc1ccccc1 | 34 | -2 | 14 | -1 | . | -8
O=C(C[C@@H]1CC[C@H](NS(=O)(=O)c2ccc(F)cc2)[C@@H](CO)O1)NCc1ccc(Cl)c(Cl)c1 | . | -27 | . | . | . | -3[16.7 µM]
